Test results published in the supplement of paper PMC8728848.
About 410 targets per protein were measured; listed, in parts, are those with the strongest signals and a random draw of the rest.

Experiments:
Assay in all cases: glycan array binding signal (z-score within array); higher = stronger binding
Conditions in all cases: glycan notation: IUPAC condensed, linker removed
[1] = target: Fuc(a1-2)Gal(b1-3)GlcNAc(b1-2)Man(a1-3)[Fuc(a1-2)Gal(b1-3)GlcNAc(b1-2)Man(a1-6)]Man(b1-4)GlcNAc(b1-4)[Fuc(a1-6)]GlcNAc
Outline: (§1)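 Glycan array binding is given as a within-array Z-score, which can be read as non-binding when negative. The arrays, 3228 of them, came from the Consortium for Functional Glycomics database and were retained only where the protein sequence was available. Z-scores were averaged across arrays of the same protein sequence at different concentrations or buffers and across linkers.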

[2] = target: Fuc(a1-2)Gal(b1-3)GlcNAc(b1-3)GalNAc
Outline: as §1

[3] = target: Fuc(a1-2)Gal(b1-3)[Fuc(a1-4)]GlcNAc(b1-3)[Gal(b1-4)GlcNAc(b1-6)]Gal(b1-4)Glc
Outline: as §1

[4] = target: Fuc(a1-2)Gal(b1-4)GlcNAc(b1-3)Gal(b1-4)GlcNAc
Outline: as §1

[5] = target: Fuc(a1-2)Gal(b1-4)GlcNAc(b1-3)Gal(b1-4)GlcNAc(b1-3)Gal(b1-4)GlcNAc
Outline: as §1

[6] = target: Fuc(a1-2)Gal(b1-4)[Fuc(a1-3)]GlcNAc(b1-3)Gal(b1-4)[Fuc(a1-3)]GlcNAc(b1-3)Gal(b1-4)[Fuc(a1-3)]GlcNAc
Outline: as §1

[7] = target: Fuc(a1-2)[Gal(a1-3)]Gal(b1-4)GlcNAc(b1-2)Man(a1-3)[Fuc(a1-2)[Gal(a1-3)]Gal(b1-4)GlcNAc(b1-2)Man(a1-6)]Man(b1-4)GlcNAc(b1-4)[Fuc(a1-6)]GlcNAc
Outline: as §1

[8] = target: Fuc(a1-2)[Gal(a1-3)]Gal(b1-4)[Fuc(a1-3)]GlcNAc(b1-3)GalNAc
Outline: as §1

[9] = target: Fuc(a1-2)[GalNAc(a1-3)]Gal(b1-4)GlcNAc(b1-3)Gal(b1-4)GlcNAc
Outline: as §1

[10] = target: Fuc(a1-2)[GalNAc(a1-3)]Gal(b1-4)GlcNAc(b1-3)Gal(b1-4)GlcNAc(b1-3)Gal(b1-4)GlcNAc
Outline: as §1

Fuc(a1-3)GlcNAc = target: Fuc(a1-3)GlcNAc
Outline: as §1

Gal(b1-2)Gal = target: Gal(b1-2)Gal
Outline: as §1

[11] = target: Gal(b1-3)GalNAc(a1-3)[Fuc(a1-2)]Gal(b1-4)Glc
Outline: as §1

[12] = target: Gal(b1-3)GlcNAc(b1-2)Man(a1-3)[Gal(b1-3)GlcNAc(b1-2)Man(a1-6)]Man(b1-4)GlcNAc(b1-4)GlcNAc
Outline: as §1

[13] = target: Gal(b1-3)[Fuc(a1-4)]GlcNAc(b1-2)Man(a1-3)[Gal(b1-3)[Fuc(a1-4)]GlcNAc(b1-2)Man(a1-6)]Man(b1-4)GlcNAc(b1-4)GlcNAc
Outline: as §1

[14] = target: Gal(b1-3)[Fuc(a1-4)]GlcNAc(b1-2)Man(a1-3)[Gal(b1-3)[Fuc(a1-4)]GlcNAc(b1-2)Man(a1-6)]Man(b1-4)GlcNAc(b1-4)[Fuc(a1-6)]GlcNAc
Outline: as §1

[15] = target: Gal(b1-4)GlcNAc(b1-3)Gal(b1-4)GlcNAc(b1-3)Gal(b1-4)GlcNAc
Outline: as §1

[16] = target: Gal(b1-4)GlcNAc(b1-6)Gal(b1-4)GlcNAc
Outline: as §1

Gal4S(b1-4)GlcNAc = target: Gal4S(b1-4)GlcNAc
Outline: as §1

Gal6S(b1-4)Glc = target: Gal6S(b1-4)Glc
Outline: as §1

Gal6S(b1-4)GlcNAc = target: Gal6S(b1-4)GlcNAc
Outline: as §1

[17] = target: GlcNAc(b1-2)Man(a1-3)[GlcNAc(b1-4)][GlcNAc(b1-2)Man(a1-6)]Man(b1-4)GlcNAc(b1-4)GlcNAc
Outline: as §1

[18] = target: Neu5Ac(a2-3)Gal(b1-3)GlcNAc(b1-3)GalNAc
Outline: as §1

[19] = target: Neu5Ac(a2-6)Gal(b1-4)GlcNAc(b1-2)Man(a1-3)[Gal(b1-4)GlcNAc(b1-2)Man(a1-6)]Man(b1-4)GlcNAc(b1-4)GlcNAc
Outline: as §1

[20] = target: Neu5Ac(a2-6)Gal(b1-4)GlcNAc(b1-2)Man(a1-6)[Man(a1-3)]Man(b1-4)GlcNAc(b1-4)GlcNAc
Outline: as §1

[21] = target: Neu5Ac(a2-6)Gal(b1-4)GlcNAc(b1-3)Gal(b1-3)GlcNAc
Outline: as §1

[22] = target: Neu5Ac(a2-6)Gal(b1-4)GlcNAc(b1-3)Gal(b1-4)GlcNAc(b1-3)Gal(b1-4)GlcNAc
Outline: as §1

[23] = target: Neu5Gc(a2-3)Gal(b1-4)GlcNAc
Outline: as §1

B1: Gal 7 (Canis lupus) (protein)
chain: MAGSSNVPHKTSLPEGIRVGTVMRIRGVVPNKAGRFYVNLLCGEAPGSEAALHFNPRLDESTVVFNTLEQGAWGREERGTGIPFQRGQPFDVLLIATDEGFKAVVGDSEYHHFRYRIPPARVRLLEVGGDLQLESVSVF
[1]
  glycan array binding signal (z-score): -0.169
[2]
  glycan array binding signal (z-score): -0.187
[3]
  glycan array binding signal (z-score): -0.135
[4]
  glycan array binding signal (z-score): 9.85
[5]
  glycan array binding signal (z-score): 8.28
[6]
  glycan array binding signal (z-score): 5.78
[7]
  glycan array binding signal (z-score): 1.25
[8]
  glycan array binding signal (z-score): -0.16
[9]
  glycan array binding signal (z-score): 3.55
[10]
  glycan array binding signal (z-score): 2.59
Fuc(a1-3)GlcNAc
  glycan array binding signal (z-score): -0.217
Gal(b1-2)Gal
  glycan array binding signal (z-score): -0.214
[11]
  glycan array binding signal (z-score): 0.252
[12]
  glycan array binding signal (z-score): -0.08
[13]
  glycan array binding signal (z-score): -0.166
[14]
  glycan array binding signal (z-score): -0.199
[15]
  glycan array binding signal (z-score): 3.2
[16]
  glycan array binding signal (z-score): -0.206
Gal4S(b1-4)GlcNAc
  glycan array binding signal (z-score): -0.2
Gal6S(b1-4)Glc
  glycan array binding signal (z-score): -0.204
Gal6S(b1-4)GlcNAc
  glycan array binding signal (z-score): -0.195
[17]
  glycan array binding signal (z-score): -0.186
[18]
  glycan array binding signal (z-score): -0.22
[19]
  glycan array binding signal (z-score): -0.212
[20]
  glycan array binding signal (z-score): -0.212
[21]
  glycan array binding signal (z-score): 3.85
[22]
  glycan array binding signal (z-score): 3.5
[23]
  glycan array binding signal (z-score): -0.217
